Source: the supplement of paper PMC4166925
± gives the standard deviation of the averaged measurements. The full ranking holds about 33,000 sequences; the median of “E-score (dimensionless, -0.5 to 0.5)” is about -0.049, and the highest 2% start at about 0.37. The full list was thinned out, with the highest values kept by preference.

Tested on: T1, PmTbr T-box DNA-binding domain (GST fusion)
T1 sequence: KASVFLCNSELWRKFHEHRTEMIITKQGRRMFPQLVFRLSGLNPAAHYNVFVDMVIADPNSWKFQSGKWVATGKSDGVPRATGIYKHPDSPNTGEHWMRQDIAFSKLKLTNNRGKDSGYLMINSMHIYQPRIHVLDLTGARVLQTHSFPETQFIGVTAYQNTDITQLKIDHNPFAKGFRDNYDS
Experiment: PBM E-score of 8-mer (E-score (dimensionless, -0.5 to 0.5)); Tbr is Tbrain of the sea star Patiria miniata (Pm) or the sea urchin Strongylocentrotus purpuratus (Sp); higher = stronger binding preference
Settings: the construct has about 5 more residues each side
Protocol: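 Universal protein-binding microarray (Agilent AMADID 016060, 60-bp probes with a 35-bp variable region) incubated with 200 nM GST-fused Patiria miniata Tbr T-box DNA-binding domain (residues 272-466) in PBS pH 7.5. Scored for every ungapped 8-mer (given with its reverse complement) by the Universal PBM Analysis Suite as E-score (modified Wilcoxon-Mann-Whitney enrichment, range -0.5 to 0.5; >0.45 counts as bound) and Z-score of median probe intensity. Two replicate arrays (datasets 1 and 2).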
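Further: 200 nM protein in PBS on universal arrays averaged over duplicate arrays.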

Sequence | PBM E-score of 8-mer
GATATCAC | 0.331 ± 0.021
CGTTAGCA | 0.394 ± 0.012
AACCTTCG | -0.135 ± 0.0027
TGACACCA | 0.427 ± 0.02
AAGCGTGG | 0.0213 ± 0.089
CCAGTTCA | -0.052 ± 0.044
TATTCCGA | -0.274 ± 0.013
ACACCTAC | 0.4763 ± 0.0017
CCACCTCC | 0.305 ± 0.024
CTCTGTGC | -0.0888 ± 0.082
AGGTGGAG | 0.141 ± 0.0032
AGTGTCTA | 0.213 ± 0.017
CTCGGGAC | -0.18 ± 0.058
AAACTTGC | 0.122 ± 0.029
CCCCAGAC | -0.109 ± 0.082
GACCCTTA | -0.0822 ± 0.0071
GTTCGAAA | -0.132 ± 0.091
ACACATCT | 0.325 ± 0.019
AGAAAGCC | -0.195 ± 0.021
GAGTGTGC | 0.2606 ± 0.00088
ATATGTGA | 0.24 ± 0.064
ACGAAACG | 0.16 ± 0.01
AGTCGCAG | 0.0399 ± 0.06
GCGCTCCC | -0.133 ± 0.028
AGGGTGTG | 0.43 ± 0.027
CTCTAAGA | -0.271 ± 0.053

Sequence | PBM E-score of 8-mer
GCGCGCGA | 0.2759 ± 0.00057
CCGTGTCA | 0.236 ± 0.0063
GTGTGATA | 0.46 ± 0.006
GCTACGAC | 0.00882 ± 0.05
TAGCGCGA | 0.3803 ± 0.0017
AGTGACGA | 0.358 ± 0.016
CGGGCAGC | -0.0554 ± 0.0018
GAGTGTCC | -0.0246 ± 0.07
AAGGGGCC | -0.0989 ± 0.015
AGAGGTGC | 0.411 ± 0.0084
CACTAAGA | 0.0202 ± 0.013
TAGTGCCA | 0.249 ± 0.0097
ACCCCTCT | -0.0694 ± 0.019
CTCATTGC | -0.166 ± 0.087
AAAGTGTA | 0.147 ± 0.057
CGTGTCGC | 0.295 ± 0.023
ATGCTAGA | -0.158 ± 0.055
TGTGCAAA | 0.197 ± 0.043
ATGACAAA | -0.0227 ± 0.073
CCCACTTC | 0.1799 ± 0.00066
ATTGGCGA | 0.156 ± 0.027
TGAGGGAA | -0.0537 ± 0.066
GGTGACAA | 0.47312 ± 1.4e-05
GGGGGCGA | 0.01664 ± 0.00016
AACCTTAC | -0.000525 ± 0.043
TACAACGA | -0.18 ± 0.034

Sequence | PBM E-score of 8-mer
AGTGTCCC | 0.176 ± 0.004
CACACTCC | 0.402 ± 0.016
AGGCGACG | 0.268 ± 0.0026
CGAAATTC | 0.0215 ± 0.011
ATTGACAG | 0.15 ± 0.052
GTAGGAAA | -0.0915 ± 0.041
CGGCGCTA | 0.239 ± 0.033
ATTCGCAG | 0.297 ± 0.024
ATCATCAC | 0.381 ± 0.008
TAGTGTAA | 0.185 ± 0.072
CCGTGTCG | 0.144 ± 0.045
CACCTCGA | 0.4483 ± 0.002
ATTAGGTA | -0.131 ± 0.0089
CTGACCAC | 0.0865 ± 0.013
CCACCTTA | 0.246 ± 0.036
GTCGCGAC | 0.385 ± 0.0054
GCGGTGTA | -0.136 ± 0.021
AACACCGG | 0.155 ± 0.04
CGATGTCA | 0.0984 ± 0.03
ACAAGCTA | -0.0967 ± 0.014
AGCGCGAG | 0.319 ± 0.011
CGTGTGTC | 0.204 ± 0.018
ATATCACC | 0.364 ± 0.013
ACAACAAT | 0.109 ± 0.024
CCCGACAA | 0.208 ± 0.044
AACCTTCC | -0.196 ± 0.038

Sequence | PBM E-score of 8-mer
GATGCCAC | 0.182 ± 0.072
AGAACCCT | -0.229 ± 0.014
CTCCTTGC | -0.127 ± 0.067
AGGAGAAA | -0.109 ± 0.19
ACCGACAC | 0.391 ± 0.02
CACACCTA | 0.476 ± 0.009
CCCCTAAG | -0.0688 ± 0.042
AACACAGC | 0.0601 ± 0.048
GTCTACGA | -0.127 ± 0.013
GCTGTTAC | 0.0246 ± 0.042
CGGTGAGA | 0.236 ± 0.0071
CAAGCACC | 0.129 ± 0.016
ACCCACAT | 0.203 ± 0.096
AGGACCGG | -0.31 ± 0.028
AAAGGTGT | 0.478 ± 0.0057
TAAGTCTA | -0.0537 ± 0.026
AGCTGTGC | 0.182 ± 0.0098
GCGTGCTA | 0.261 ± 0.0046
ATACCCTG | -0.154 ± 0.04
GACACCCA | 0.388 ± 0.032
TGCGAAAA | 0.391 ± 0.03
ATGTTGAA | -0.107 ± 0.017
GTGCGACA | 0.412 ± 0.021
TGGCTGAA | -0.23 ± 0.083
CGTGACAG | 0.27 ± 0.015
GACAACAA | 0.194 ± 0.046

Sequence | PBM E-score of 8-mer
ATGTCCGG | -0.174 ± 0.071
AGACACAT | 0.184 ± 0.0023
AACAACAC | 0.363 ± 0.01
ACAAGTAT | 0.112 ± 0.028
AGCACCGC | 0.0529 ± 0.038
AGAGTGTA | 0.0538 ± 0.058
GTAGAGCA | -0.196 ± 0.024
AGACCTGA | -0.102 ± 0.055
ATGCCAGC | -0.0462 ± 0.0027
AGTGACAT | 0.309 ± 0.017
ATGTGCCG | 0.0963 ± 0.036
ACCAGGTG | 0.369 ± 0.028
ACACTTAA | 0.362 ± 0.031
CACCTGCC | 0.406 ± 0.021
ATGTGACG | 0.31 ± 0.02
ATGGCACG | 0.189 ± 0.041
TCTGCGAA | 0.201 ± 0.038
AAGTGCGT | 0.149 ± 0.039
AGCGTCAA | 0.258 ± 0.0039
ATAACAAA | -0.00818 ± 0.13
GTGAGAAC | 0.44 ± 0.0046
ACTCCACC | -0.0966 ± 0.022
AAAGTGCG | 0.315 ± 0.013
AGCTAACA | 0.209 ± 0.033
CTAACACA | 0.374 ± 0.035
CCACCACA | 0.117 ± 0.02

Sequence | PBM E-score of 8-mer
CGTGTTTC | 0.126 ± 0.034
CAGTGTGC | 0.0644 ± 0.04
TCGTGTCA | 0.305 ± 0.0037
AATGTCAT | -0.164 ± 0.033
CGACCTCG | 0.14 ± 0.074
ATGTTATA | -0.0814 ± 0.076
AGTGTGAG | 0.4585 ± 0.0031
GGGTGGTA | 0.121 ± 0.07
CACTCTAG | 0.223 ± 0.0029
CCGGCCCC | -0.24 ± 0.058
AACACGCT | 0.197 ± 0.011
ACTGTTAG | 0.217 ± 0.017
GGTGGCAC | 0.38829 ± 0.00023
ACACTTCG | 0.427 ± 0.0093
AACACTCA | 0.323 ± 0.0094
AACCTATG | -0.141 ± 0.019
CTTCTCAC | 0.365 ± 0.01
CAAGTGTA | 0.178 ± 0.035
GCTAACAA | 0.252 ± 0.013
CCCACATA | -0.214 ± 0.08
CCTCACAG | 0.127 ± 0.049
CCGCTACG | -0.186 ± 0.064
CTCGACAC | 0.387 ± 0.029
CTGTTCAC | 0.263 ± 0.012
CCCCAGAG | -0.096 ± 0.018
ACCATTAA | -0.0404 ± 0.015

Sequence | PBM E-score of 8-mer
TGTTTGAA | 0.112 ± 0.0038
TTGCCAAA | 0.11 ± 0.066
CACAAGTG | 0.367 ± 0.0037
ACGTCACA | 0.258 ± 0.021
AGTAGAGC | 0.00365 ± 0.047
GCACTTCC | 0.365 ± 0.021
AGGTGGCG | 0.412 ± 0.023
AGCCACGG | -0.119 ± 0.013
CGAGGTTA | 0.0486 ± 0.017
CACCCCCG | 0.216 ± 0.014
GAAGGTGA | 0.406 ± 0.011
GCCTCACC | 0.0769 ± 0.049
CAATCGCG | 0.269 ± 0.026
ATCCCAAG | -0.275 ± 0.07
AGTGCGAT | 0.427 ± 0.0052
CGTGTGAA | 0.4524 ± 0.0013
ATCACCTG | 0.379 ± 0.019
CAGGGATA | -0.326 ± 0.061
ATAGCACG | 0.358 ± 0.017
AACCTAGG | -0.0117 ± 0.074
GCGCACCA | -0.0144 ± 0.01
